Reference: PubChem BioAssay AID1159580 (chemical genetic matrix, 2015)
In all, about 5,500 compounds went through this assay and about 2,000 (36%) were called active. Roughly 18% stayed inconclusive and do not appear here. Rule as the data show it: active = normalized growth mostly below about 0.91 (no sharp cut-off); inconclusive = no clear call, values can overlap the other calls; inactive = mostly above about 0.92. The list shows a part of the results.

Assay: chemical genetic growth profiling, strain panel (AID 1159580);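 also: tested at 20 µM; growth read once vehicle control cultures reached saturation at 30 °C; 1 = growth at the plate median or of vehicle wells; lower values mean less growth of the strain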
Settings: S. cerevisiae deletion strains, growth OD

Measured: normalized growth

CC1=NS(=O)(=O)c2cc(Cl)ccc2N1
inactive: locus YAL021C, strain ccr4, stronger effect = lower value 0.919 | locus YAL026C, strain drs2, stronger effect = lower value 0.972 | locus YAL030W, strain snc1, stronger effect = lower value 0.987 | locus YAL040C, strain CLN3, stronger effect = lower value 1 | locus YBL061C, strain skt5, stronger effect = lower value 0.984 | locus YBR009C, strain hhf1, stronger effect = lower value 0.984 | locus YBR023C, strain chs3, stronger effect = lower value 0.971 | locus YBR171W, strain sec66, stronger effect = lower value 0.972 | locus YBR231C, strain swc5, stronger effect = lower value 0.995 | locus YBR279W, strain paf1, stronger effect = lower value 0.952 | locus YCL011C, strain gbp2, stronger effect = lower value 0.985 | locus YCL016C, strain dcc1, stronger effect = lower value 0.976 | locus YCL061C, strain MRC1 (second series), stronger effect = lower value 0.995 | locus YCL069W, strain vba3, stronger effect = lower value 0.967 | locus YCR088W, strain abp1, stronger effect = lower value 0.971 | locus YDL005C, strain med2, stronger effect = lower value 0.972 | locus YDL040C, strain nat1, stronger effect = lower value 0.958 | locus YDR001C, strain nth1, stronger effect = lower value 0.967 | locus YDR069C, strain doa4, stronger effect = lower value 0.937 | locus YDR137W, strain rgp1, stronger effect = lower value 0.957 | locus YDR150W, strain NUM1, stronger effect = lower value 1.01 | locus YDR159W, strain sac3, stronger effect = lower value 0.936 | locus YDR195W, strain ref2 0.899 | locus YDR297W, strain sur2, stronger effect = lower value 0.974 | locus YDR334W, strain swr1, stronger effect = lower value 0.936 | locus YDR335W, strain msn5, stronger effect = lower value 0.971 | locus YDR363W, strain ESC2, stronger effect = lower value 0.973 | locus YDR392W, strain spt3, stronger effect = lower value 0.971 | locus YEL003W, strain gim4, stronger effect = lower value 0.984 | locus YEL037C, strain rad23, stronger effect = lower value 0.944 | locus YEL061C, strain CIN8 (second series), stronger effect = lower value 0.972 | locus YER002W, strain NOP16, stronger effect = lower value 0.999 | locus YER015W, strain faa2, stronger effect = lower value 0.971 | locus YER016W, strain bim1, stronger effect = lower value 0.963 | locus YER111C, strain swi4, stronger effect = lower value 0.99 | locus YER155C, strain BEM2 (second series), stronger effect = lower value 0.994 | locus YFR010W, strain ubp6, stronger effect = lower value 0.946 | locus YGL167C, strain pmr1, stronger effect = lower value 0.95 | locus YGL173C, strain kem1, stronger effect = lower value 0.995 | locus YGL227W, strain vid30, stronger effect = lower value 0.967 | locus YGL240W, strain doc1, stronger effect = lower value 0.953 | locus YGL253W, strain hxk2, stronger effect = lower value 0.951 | locus YGR078C, strain PAC10, stronger effect = lower value 1.01 | locus YHR013C, strain ard1, stronger effect = lower value 0.925 | locus YHR027C, strain rpn1, stronger effect = lower value 0.977 | locus YHR030C, strain SLT2, stronger effect = lower value 0.96 | locus YHR079C, strain IRE1, stronger effect = lower value 0.969 | locus YHR142W, strain chs7, stronger effect = lower value 0.948 | locus YJL092W, strain hpr5, stronger effect = lower value 0.986 | locus YJL095W, strain BCK1 (second series), stronger effect = lower value 0.961 | locus YJL095W, strain BCK1, stronger effect = lower value 0.974 | locus YJL115W, strain asf1, stronger effect = lower value 0.948 | locus YJL129C, strain trk1, stronger effect = lower value 0.975 | locus YJL154C, strain vps35, stronger effect = lower value 0.989 | locus YJL164C, strain tpk1, stronger effect = lower value 0.977 | locus YJL166W, strain qcr8, stronger effect = lower value 0.963 | locus YJL187C, strain SWE1, stronger effect = lower value 0.979 | locus YJR066W, strain TOR1, stronger effect = lower value 0.948 | locus YJR075W, strain HOC1, stronger effect = lower value 0.991 | locus YKL160W, strain elf1, stronger effect = lower value 0.981 | locus YKR026C, strain gcn3, stronger effect = lower value 0.958 | locus YKR091W, strain srl3, stronger effect = lower value 0.969 | locus YLL001W, strain dnm1, stronger effect = lower value 0.969 | locus YLL026W, stronger effect = lower value 0.985 | locus YLL041C, strain sdh2, stronger effect = lower value 0.981 | locus YLR027C, strain aat2, stronger effect = lower value 0.975 | locus YLR113W, strain HOG1, stronger effect = lower value 0.951 | locus YLR221C, strain rsa3, stronger effect = lower value 0.986 | locus YLR258W, strain gsy2, stronger effect = lower value 0.971 | locus YLR262C, strain YPT6 (second series), stronger effect = lower value 0.961 | locus YLR320W, strain mms22, stronger effect = lower value 0.971 | locus YLR342W, strain FKS1, stronger effect = lower value 0.992 | locus YLR357W, strain rsc2, stronger effect = lower value 0.944 | locus YLR370C, strain arc18, stronger effect = lower value 0.963 | locus YLR384C, strain iki3, stronger effect = lower value 0.984 | locus YML120C, strain ndi1, stronger effect = lower value 0.98 | locus YMR058W, strain fet3, stronger effect = lower value 0.97 | locus YMR125W, strain sto1, stronger effect = lower value 0.955 | locus YMR129W, stronger effect = lower value 0.955 | locus YMR205C, strain PFK2, stronger effect = lower value 0.966 | locus YMR231W, strain pep5, stronger effect = lower value 0.963 | locus YMR307W, strain GAS1, stronger effect = lower value 0.993 | locus YNL071W, strain lat1, stronger effect = lower value 0.949 | locus YNL175C, strain NOP13, stronger effect = lower value 1 | locus YNL183C, strain NPR1, stronger effect = lower value 0.906 | locus YNL197C, strain WHI3, stronger effect = lower value 0.996 | locus YNL209W, strain ssb2, stronger effect = lower value 0.979 | locus YNL224C, strain SQS1, stronger effect = lower value 1 | locus YNL248C, strain rpa49, stronger effect = lower value 0.998 | locus YNL322C, strain KRE1 (second series), stronger effect = lower value 0.966 | locus YNL322C, strain KRE1, stronger effect = lower value 0.953 | locus YNR049C, strain mso1, stronger effect = lower value 0.974 | locus YOR001W, strain rrp6, stronger effect = lower value 0.958 | locus YOR070C, strain gyp1, stronger effect = lower value 0.99 | locus YOR080W, strain dia2, stronger effect = lower value 0.942 | locus YOR083W, strain WHI5 (second series), stronger effect = lower value 1.02 | locus YOR083W, strain WHI5, stronger effect = lower value 0.958 | locus YOR106W, strain vam3, stronger effect = lower value 0.983 | locus YOR231W, strain MKK1, stronger effect = lower value 0.978 | locus YOR265W, strain rbl2, stronger effect = lower value 0.975 | locus YOR270C, strain vph1, stronger effect = lower value 0.888 | locus YOR290C, strain snf2, stronger effect = lower value 0.965 | locus YPL051W, strain arl3, stronger effect = lower value 0.994 | locus YPL055C, strain LGE1, stronger effect = lower value 0.987 | locus YPL078C, strain atp4, stronger effect = lower value 0.985 | locus YPL106C, strain sse1, stronger effect = lower value 0.92 | locus YPL240C, strain hsp82, stronger effect = lower value 0.967 | locus YPL241C, strain CIN2, stronger effect = lower value 0.992 | locus YPL256C, strain CLN2, stronger effect = lower value 0.97
